The text below walks through data of PubChem BioAssay (NCI).

Molecules are shown by their SMILES. This is part of a sample that, as a whole, favours compounds with a hit. Of some 83,000 tested, about 20% had one in any assay.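 96-well plates, one dose, 48 hours. Percent growth reported; active if below 10.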 Unmarked numbers belong to inactive results. The source made the active and inactive calls.

Experiment in all cases: NCI-60 one-dose screen, 48 h (100 = growth as untreated, 0 = no growth, -100 = all killed)
What all share (details): 10 µM unless noted

Test [1] has as its system NCI-H23 lung.
The test system of test [2] is NCI-H226 lung.
Test [3] concerns NCI-H322M lung.
For test [4], the system named is HOP-62 NSCLC.
In test [5] the test system is NCI-H460 lung.
Test [6] concerns HOP-92 NSCLC.
In test [7] the test system is NCI-H522 lung.
Test [8] concerns A549/ATCC NSCLC.
For test [9], the system named is 786-0 renal.
Test [10] deals with COLO 205 colon.
Test [11] relates to DU-145 prostate.
Test [12] concerns K-562 leukemia.
The test system of test [13] is MALME-3M melanoma.
Test [14] has as its system MDA-MB-231 breast.
Test [15] concerns RXF 393 renal.
Test [16] deals with SF-268 CNS.
Test [17] concerns SF-295 CNS.
Test [18] relates to SF-539 CNS.
Test [19] relates to UACC-257 melanoma.
The test system of test [20] is M14 melanoma.

For `C=CCn1c(SCC(=O)Nc2ccc(C(=O)/C=C/c3ccc(Cl)cc3)cc2)nnc1-c1ccccc1`, the growth in [1] was 95%; in test [2] it was 94.7%; in test [3], 96.7%; in test [4] it was 97%; in test [5], 106%; in test [6] it was 93.2%. Moreover, the growth in [7] was 82.2%; in test [8], 93.2%; in test [9], 81.8%; in test [10], 105%; in test [11], 93.7%; in [12], 76.3%. Further, the growth in [13] was 98.7%; in [14], 101%; in test [15], 118%; in test [16], 84.7%; in [17], 94.9%; in test [18], 96.6%. For the same compound, the growth in test [19] is 111%; in test [20] it was 94.4%.

Regarding `COc1ccc(C(=O)/C=C/c2ccc(C)cc2)cc1S(N)(=O)=O`, the growth is 77.4% in test [1]; 83% in test [2]; 36.1% in test [3]; 78.1% in test [4]; 53.5% in [5]; 41.2% in test [6]. Moreover, the growth was 43.1% in [7]; 43.6% in test [8]; 40.8% in [9]; 95.8% in test [10]; 47.3% in [11]; 3.04% (active) in [12]. The growth is 96.9% in test [13]; 58.9% in test [14]; 74.4% in test [15]; 72.4% in test [16]; 91.3% in test [17]; 25% in test [18]. In addition, the growth was 83.2% in test [19] and 71.1% in test [20].

Take `CC/C(=C(/c1ccc(Cl)cc1)c1ccc(OCCN2CCCCCC2)cc1)c1ccccc1`: the growth was 77.5% in [1]; 97.6% in test [2]; 107% in test [3]; 103% in [4]; 56.4% in [5]; 80.3% in test [6]. The growth in test [7] was 89.6%; in test [8] it was 59.5%; in [9], 85.2%; in test [10] it was 37%; in test [11], 97.2%; in test [12] it was 19.8%. Moreover, the growth in test [13] was 98.5%; in [14], 83%; in [15], 72.5%; in test [16], 81.6%; in test [17], 98.3%; in [18], 84.3%. For the same compound, the growth in test [19] is 92.4%; in [20], 81.6%.

`CNC(=O)c1cc(Oc2ccc3nc(NC(=O)c4cc(C(F)(F)F)cc(C(F)(F)F)c4)sc3c2)ccn1`: the growth in [1] was 20.2%; in test [2], 23.3%; in test [3], 15.1%; in test [4], 16.3%; in test [5] it was 15.7%; in test [6] it was -32.5% (active). In addition, the growth in test [7] is -9.54% (active); in test [8] it was 17.8%; in [9], 9.65% (active); in test [10], 19.1%; in [11], 27.5%; in [12], 13.3%. The growth in [13] was 2.93% (active); in test [14], 8.74% (active); in [15] it was -3.77% (active); in test [16], 23.6%; in test [17], 3.03% (active); in test [18], 19.1%. The growth was 0.459% (active) in [19] and 22% in [20].

Turning to `Cc1c(Cl)cccc1NC(=O)c1sc2nc3c(cc2c1N)CCCC3`, the growth in test [1] was 58.9%; in test [2], 69.3%; in [3], 74.2%; in [4], 25.2%; in [5], 12.9%; in test [6], 25.6%. Further, the growth in [7] was 4.4% (active); in [8], 39.1%; in test [9] it was 29.8%; in [10], 22.1%; in test [11] it was 39.9%; in test [12] it was 13.7%. In addition, the growth in test [13] is 67.7%; in test [14], 49.5%; in test [15] it was 40%; in test [16], 49.3%; in test [17], 8.07% (active); in test [18] it was 4.43% (active). Further, the growth in [19] was 37.7%; in test [20], 25.3%.

Take `CCCN1C(=O)N(CCC)C2C1NC(=S)N2/N=C/C=C/c1ccccc1OC` (stereo not given): the growth in test [1] was 36.4%; in test [2], 55.4%; in test [3] it was 44.6%; in test [4], 38.7%; in test [5], 6.85% (active); in test [6] it was 77.4%. Moreover, the growth in [7] was -11.3% (active); in test [8], 13.1%; in test [9], 35.6%; in test [10] it was 17.6%; in test [11], 14.2%; in test [12], 12.6%. For the same compound, the growth in test [13] was 40.4%; in test [14], 23.9%; in test [15], -29.8% (active); in test [16], 62.9%; in [17] it was 10.9%; in [18], -30.6% (active). Moreover, the figures for the growth in test [19] and in test [20] were 60.5% and -0.388% (active), respectively.

On to `Cc1csc(Nc2nc(-c3cccc(Cl)c3)nc(C(Cl)(Cl)Cl)n2)n1`, for which the growth in test [1] is 79%; in [2], 95.6%; in test [3], -23.1% (active); in test [4], 20.3%; in [5], 9.9% (active); in test [6], 32.7%. Further, the growth in test [7] is 83.6%; in [8], 1.73% (active); in test [9], 59.5%; in test [10] it was -38.6% (active); in [11], -30.4% (active); in test [12] it was 65.6%. The growth was 102% in test [13]; 9.88% (active) in test [14]; -2.8% (active) in [15]; 65.8% in test [16]; 34.1% in test [17]; 34% in test [18]. For the same compound, the values for the growth in test [19] and in [20] were 36.2% and 88.3%, respectively.
